Values without a mark were called inactive. Results filed as inconclusive are left out. Entries that show only a call come without a potency. Calls of active or inactive are those of the source. Unless noted, calls follow the shape of the full dose curve.
Columns and labels:
[1] = Nuclear factor erythroid 2-related factor 2/antioxidant responsive element (Nrf2/ARE) small molecule agonists: qHTS cell viability counter screen in human keratinocytes (AID 1919968; active = well fitted curve in the direction sought with a large enough effect in the repeat runs; an effect the other way counts as inactive or inconclusive; also: nearly all actives have a fitted effect of over 55% in size)
How it was run: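 Seed 1,500 KeratinoSens cells per well, then incubate 5 h at 37 C/5% CO2. Add compounds in DMSO and incubate 23 h. Add CellTiter-Fluor, wait 1 h and read fluorescence.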

[2] = target: Gonadotropin-releasing hormone receptor (Homo sapiens) (UniProt P30968); assay: Human gonadotropin-releasing hormone receptor (GnRHR) small molecule agonists, calcium flux assay in GnRHR-HEK293 cells (AID 1920063); also: nearly all actives have a fitted effect of over 35% in size
Chain of Gonadotropin-releasing hormone receptor (Homo sapiens) (P30968 whole entry, looked up): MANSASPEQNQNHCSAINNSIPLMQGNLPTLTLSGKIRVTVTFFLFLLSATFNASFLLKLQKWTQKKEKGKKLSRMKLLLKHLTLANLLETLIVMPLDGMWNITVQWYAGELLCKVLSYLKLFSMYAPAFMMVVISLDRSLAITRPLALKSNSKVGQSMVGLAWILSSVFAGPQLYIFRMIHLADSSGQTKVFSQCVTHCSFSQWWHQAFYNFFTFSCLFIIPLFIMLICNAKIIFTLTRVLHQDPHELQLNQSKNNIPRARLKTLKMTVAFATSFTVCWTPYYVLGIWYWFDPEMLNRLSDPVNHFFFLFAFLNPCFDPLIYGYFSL
How it was run: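 Cells: HEK293 stably expressing human GnRHR. Steps: overnight (18 h) culture, 1 h calcium dye loading at 37 C, compound addition, kinetic fluorescence read at 480/540 nm. Each compound tested at 15 concentrations in triplicate.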

[3] = target: KiSS-1 receptor (Homo sapiens) (UniProt Q969F8); assay: Human kisspeptin (KISS1R) small molecule agonists, calcium flux assay in KISS1R-HEK293 cells (AID 1920064; active = well fitted curve in the direction sought with a large enough effect in the repeat runs; an effect the other way counts as inactive or inconclusive)
Chain of KiSS-1 receptor (Homo sapiens) (Q969F8 whole entry, looked up): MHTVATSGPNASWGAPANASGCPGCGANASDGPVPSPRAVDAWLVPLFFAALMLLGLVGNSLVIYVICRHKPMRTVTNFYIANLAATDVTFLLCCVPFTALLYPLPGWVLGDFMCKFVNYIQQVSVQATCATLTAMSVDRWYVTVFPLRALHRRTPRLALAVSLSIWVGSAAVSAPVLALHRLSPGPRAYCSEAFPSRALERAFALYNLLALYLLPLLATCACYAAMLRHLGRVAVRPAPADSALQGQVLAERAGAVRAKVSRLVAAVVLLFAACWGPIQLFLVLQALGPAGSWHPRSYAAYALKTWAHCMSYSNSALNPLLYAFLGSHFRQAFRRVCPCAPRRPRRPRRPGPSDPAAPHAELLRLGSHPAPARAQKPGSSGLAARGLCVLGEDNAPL
How it was run: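 Cells plated and incubated 18 h; dye added, 1 h at 37 C; compounds in DMSO pinned in; signal read at 480/540 nm every second for 3 min. Each compound tested at 15 concentrations in triplicate.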

[4] = G protein-coupled receptor (GPCR) small molecule agonists, calcium flux assay: HEK293 wild type cell line counter screen (AID 1920065)
How it was run: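 Counter-screen of the Tox21 10K library for non-specific calcium release: dye-loaded cells received compounds in DMSO and were monitored by kinetic fluorescence (480/540 nm, 3 min). Fifteen concentrations, run in triplicate.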

[5] = p53 small molecule agonists, cell-based qHTS assay with human liver microsomes (AID 1963577);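 also: p53 response element beta-lactamase reporter cells with liver microsomes plus NADPH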
How it was run: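 With metabolic activation: human liver microsomes (0.5 mg/mL final) plus NADPH (0.5 mg/mL final) added alongside compounds to p53RE-bla cells; 16 h 37 C exposure; beta-lactamase read by LiveBLAzer fluorescence.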

[6] = p53 small molecule agonists, cell-based qHTS assay with rat liver microsomes (AID 1963578)
How it was run: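 Metabolic activation by rat liver microsomes and NADPH, each 0.5 mg/mL final, added right after compounds to p53RE-bla reporter cells (4,000/well, plated 5 h earlier). 16 h at 37 C, then LiveBLAzer substrate for 2 h at room temperature in the dark; fluorescence read-out.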

[7] = p53 small molecule agonists, cell-based qHTS assay with human liver microsomes: qHTS cell viability counter screen (AID 1963579); also: nearly all actives have a fitted effect of over 45% in size
How it was run: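 Metabolic activation used human liver microsomes and NADPH, both 0.5 mg/mL final, over 16 hours at 37 C on p53RE-bla cells (4,000/well). Cytotoxicity measured by CellTiter-Glo luminescence, 30 min at room temperature.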

[8] = p53 small molecule agonists, cell-based qHTS assay with rat liver microsomes: qHTS cell viability counter screen (AID 1963580); also: nearly all actives have a fitted effect of over 45% in size
How it was run: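 p53RE-bla HCT-116 cells were exposed 16 h at 37 C to compounds with rat liver microsomes (0.5 mg/mL) and NADPH (0.5 mg/mL). Viability was measured in the same wells as ATP content by CellTiter-Glo luminescence.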

[9] = p53 small molecule agonists, cell-based qHTS assay: qHTS cell viability counter screen (AID 1963581); also: nearly all actives have a fitted effect of over 45% in size
How it was run: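 Cells: HCT-116 with p53 response element-driven beta-lactamase. Treatment: 16 h, 37 C, compounds in DMSO. Read: CellTiter-Glo luminescence after 30 min RT.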

[10] = p53 small molecule agonists, cell-based qHTS assay (AID 1963582; active = well fitted activation curve with a large enough effect in the signal ratio in the repeat runs, not every such curve was filed as active; the % refers to the signal ratio)
How it was run: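 Quantitative HTS in p53RE-bla cells: after a 5 h settling period, compounds delivered in DMSO were left on cells for 16 h at 37 C, and reporter induction was measured as fluorescence following 2 h substrate loading.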

[11] = target: 5-hydroxytryptamine receptor 2A (Homo sapiens) (UniProt P28223); assay: 5-hydroxytryptamine receptor 2A (HTR2A) small molecule antagonists, cell-based qHTS assay (AID 1963586); also: nearly all actives have a fitted effect of over 45% in size
Chain of 5-hydroxytryptamine receptor 2A (Homo sapiens) (P28223 whole entry, looked up): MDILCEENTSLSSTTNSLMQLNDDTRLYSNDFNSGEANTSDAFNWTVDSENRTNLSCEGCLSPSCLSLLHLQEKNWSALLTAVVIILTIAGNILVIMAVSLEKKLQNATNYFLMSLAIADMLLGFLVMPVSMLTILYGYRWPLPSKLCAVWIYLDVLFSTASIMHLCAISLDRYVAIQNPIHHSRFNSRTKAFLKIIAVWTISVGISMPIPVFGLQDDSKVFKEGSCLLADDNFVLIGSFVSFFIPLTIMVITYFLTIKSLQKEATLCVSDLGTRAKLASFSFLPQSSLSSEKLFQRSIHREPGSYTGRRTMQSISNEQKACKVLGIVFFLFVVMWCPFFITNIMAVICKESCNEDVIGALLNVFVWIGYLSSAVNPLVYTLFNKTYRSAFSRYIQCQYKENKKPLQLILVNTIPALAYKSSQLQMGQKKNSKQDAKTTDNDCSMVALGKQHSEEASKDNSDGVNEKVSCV
How it was run: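 Antagonist-mode intracellular calcium assay: DOI (4 nM) added after 5 min compound pre-incubation at room temperature to dye-loaded HTR2A-CHO cells. Fluorescence followed for 3 min, sampled every second.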

[12] = target: Muscarinic acetylcholine receptor M1 (Homo sapiens) (UniProt P11229); assay: Cholinergic receptor muscarinic 1 (CHRM1) small molecule antagonists, cell-based qHTS assay (AID 1963588); also: nearly all actives have a fitted effect of over 40% in size
Chain of Muscarinic acetylcholine receptor M1 (Homo sapiens) (P11229 whole entry, looked up): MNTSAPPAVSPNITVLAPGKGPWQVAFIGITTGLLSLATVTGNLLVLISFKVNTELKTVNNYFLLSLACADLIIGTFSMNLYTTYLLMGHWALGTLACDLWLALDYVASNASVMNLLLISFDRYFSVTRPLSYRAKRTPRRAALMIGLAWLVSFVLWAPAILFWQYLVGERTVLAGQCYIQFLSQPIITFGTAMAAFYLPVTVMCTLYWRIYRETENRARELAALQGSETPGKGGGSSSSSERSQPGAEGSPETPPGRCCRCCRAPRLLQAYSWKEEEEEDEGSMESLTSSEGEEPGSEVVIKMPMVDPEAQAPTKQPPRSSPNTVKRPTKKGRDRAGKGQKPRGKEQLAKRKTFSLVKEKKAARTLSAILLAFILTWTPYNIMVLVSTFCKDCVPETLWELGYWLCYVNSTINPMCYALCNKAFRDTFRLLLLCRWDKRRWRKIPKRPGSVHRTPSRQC
How it was run: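 CHRM1-CHO calcium-flux assay, antagonist mode. Cells were seeded 18 h, dye-loaded 1 h at 37 C and given compound for 5 min at RT, then acetylcholine was added at 50nM. FDSS fluorescence was read 3 min; 15 concentrations, three runs.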

[13] = target: Muscarinic acetylcholine receptor M1 (Homo sapiens) (UniProt P11229); assay: Cholinergic receptor muscarinic 1 (CHRM1) small molecule agonists, cell-based qHTS assay (AID 1963589); also: nearly all actives have a fitted effect of over 35% in size
How it was run: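 Agonist-mode qHTS in CHO cells stably carrying human muscarinic M1. Intracellular calcium is tracked by fluorescence every second after compound transfer; each compound runs at 15 concentrations in three independent runs.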

[14] = target: Beta-2 adrenergic receptor (Homo sapiens) (UniProt P07550); assay: Adrenergic beta2 receptor (ADRB2) small molecule antagonists, cell-based qHTS assay (AID 1963592); also: series mostly up to about 92 µM; nearly all actives have a fitted effect of over 50% in size
Chain of Beta-2 adrenergic receptor (Homo sapiens) (P07550 whole entry, looked up): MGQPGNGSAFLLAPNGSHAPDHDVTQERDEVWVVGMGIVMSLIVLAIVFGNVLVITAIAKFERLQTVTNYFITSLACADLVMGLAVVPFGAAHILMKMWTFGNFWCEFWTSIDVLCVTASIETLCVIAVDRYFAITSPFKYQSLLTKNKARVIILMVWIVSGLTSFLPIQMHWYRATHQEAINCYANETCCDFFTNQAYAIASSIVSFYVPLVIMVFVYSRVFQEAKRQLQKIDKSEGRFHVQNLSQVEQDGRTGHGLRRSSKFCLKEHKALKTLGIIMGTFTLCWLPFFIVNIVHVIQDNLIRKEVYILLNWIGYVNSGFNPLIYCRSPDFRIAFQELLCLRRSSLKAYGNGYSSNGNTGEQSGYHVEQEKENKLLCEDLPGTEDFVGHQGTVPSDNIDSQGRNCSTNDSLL
How it was run: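 Cells (CHO, stable ADRB2 overexpression) incubated 18-20hr at 37C; compounds added from DMSO; agonist mix (1nM isoproterenol, 100uM IBMX, 25uM Ro-20-1724) added; 0.5hr RT; d2-cAMP and anti-cAMP-cryptate added; 1hr RT; 665/615 nm read.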

[15] = target: Beta-2 adrenergic receptor (Homo sapiens) (UniProt P07550); assay: Adrenergic beta2 receptor (ADRB2) small molecule agonists, cell-based qHTS assay (AID 1963593);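 also: CHO cells stably overexpressing human ADRB2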
How it was run: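 CHO cells stably over-expressing ADRB2 were plated overnight at 37C, then dosed with compounds plus a stimulation mix containing 100uM IBMX and 25uM Ro-20-1724 for 0.5hr at room temperature. cAMP was measured by HTRF competition, 1hr.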

[16] = target: D(2) dopamine receptor (Homo sapiens) (UniProt P14416); assay: Dopamine D2 receptor (DRD2) small molecule agonists, cell-based qHTS assay (AID 1963594); also: nearly all actives have a fitted effect of over 35% in size
Chain of D(2) dopamine receptor (Homo sapiens) (P14416 whole entry, looked up): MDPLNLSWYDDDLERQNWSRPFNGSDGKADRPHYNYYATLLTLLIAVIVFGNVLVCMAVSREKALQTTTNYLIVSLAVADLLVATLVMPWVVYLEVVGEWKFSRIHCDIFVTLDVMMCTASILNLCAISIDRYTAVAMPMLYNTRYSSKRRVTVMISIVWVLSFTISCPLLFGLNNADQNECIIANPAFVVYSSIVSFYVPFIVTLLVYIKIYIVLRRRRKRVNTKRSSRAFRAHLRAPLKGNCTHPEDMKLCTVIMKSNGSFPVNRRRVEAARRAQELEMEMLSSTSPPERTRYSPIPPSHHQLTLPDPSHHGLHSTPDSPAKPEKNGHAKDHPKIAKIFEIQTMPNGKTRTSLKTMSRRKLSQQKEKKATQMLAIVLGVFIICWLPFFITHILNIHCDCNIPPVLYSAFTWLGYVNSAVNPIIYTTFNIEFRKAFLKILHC
How it was run: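 HEK293 cells stably expressing human DRD2, pre-treated with PDE inhibitor Ro20-1724 (0.1 mM final) and compound 10 min at room temperature, then stimulated with NKH477 (200nM […]) for 30 min. cAMP read by HTRF (665/620 nm).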

[17] = target: D(2) dopamine receptor (Homo sapiens) (UniProt P14416); assay: Dopamine D2 receptor (DRD2) small molecule antagonists, cell-based qHTS assay (AID 1963595; active = well fitted inhibition curve with a large enough effect in the signal ratio in the repeat runs, with a control signal flat; the % refers to the signal ratio; also: potency is read from the fitted curve at half-maximal effect)
How it was run: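 DRD2-HEK293; 0.1 mM Ro20-1724; cpd 10 min RT; NKH477 200 nM + quinpirole 12 nM, 30 min RT; HTRF cAMP (cAMP-d2/anti-cAMP cryptate), 665/620 nm ratio after 1 h.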

[18] = target: 5-hydroxytryptamine receptor 2A (Homo sapiens) (UniProt P28223); assay: 5-hydroxytryptamine receptor 2A (HTR2A) small molecule agonists, cell-based qHTS assay (AID 1963587); also: nearly all actives have a fitted effect of over 30% in size
How it was run: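 CHO cells stably expressing human HTR2A, plated 18 h, loaded with calcium dye 1 h at 37 C. Agonist mode: compounds added and intracellular calcium fluorescence recorded kinetically for 2 min at 1 sec intervals.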

[19] = cAMP Responsive Elements (CRE) small molecule agonists, cell-based qHTS assay (AID 1963590)
How it was run: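 Agonist mode qHTS in CRE-bla HEK 293T cells: compounds dosed from DMSO for 3 h at 37 C/5% CO2, followed by LiveBLAzer B/G FRET substrate for 2 h at room temperature.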

[20] = cAMP Responsive Elements (CRE) small molecule antagonists, cell-based qHTS assay (AID 1963591; active = well fitted inhibition curve with a large enough effect in the signal ratio in the repeat runs, not every such curve was filed as active; the % refers to the signal ratio)
How it was run: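 Antagonist mode: test compounds are co-incubated with the adenylyl cyclase activator NKH477 (0.25 uM final) on CRE-bla HEK293T cells for 3 h at 37 °C, followed by LiveBLAzer substrate loading.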

SMILES | Potency [1] | Potency [2] | outcome [3] | outcome [4] | Potency [5] | Potency [6] | Potency [7] | Potency [8] | Potency [9] | Potency [10] | Potency [11] | Potency [12] | Potency [13] | Potency [14] | Potency [15] | Potency [16] | Potency [17] | Potency [18] | Potency [19] | Potency [20]
C/C=C/C=C/COC(=O)C(C)C | inactive | inactive | inactive | inactive | inactive | inactive | inactive | inactive | inactive | inactive | inactive | inactive | inactive | inactive | inactive | inactive | inactive | – | – | –
C=COCC(C)C | inactive | inactive | inactive | inactive | inactive | inactive | inactive | inactive | inactive | – | inactive | inactive | inactive | inactive | inactive | inactive | inactive | inactive | inactive | inactive
Cc1oc(-c2ccccc2)nc1CCC(=O)c1ccc(CC2SC(=O)NC2=O)cc1 (stereo unspecified) | inactive | inactive | inactive | inactive | inactive | inactive | inactive | inactive | inactive | – | inactive | inactive | inactive | inactive | – | inactive | – | inactive | – | –
COC(=O)[C@@H]1[C@H]2C[C@H]3c4[nH]c5ccccc5c4CCN3C[C@@H]2CC[C@@H]1O | inactive | inactive | inactive | inactive | inactive | inactive | inactive | inactive | inactive | inactive | – | – | – | – | inactive | inactive | 23.7 µM (active) | – | inactive | inactive

Reference: PubChem BioAssay (Tox21)
